This note sets out measurements from article PMC13541613, “GHT-SELEX demonstrates unexpectedly high intrinsic sequence specificity and complex DNA binding of many human transcription factors”.

Common to all, as to experiment: HT-SELEX; 20 mM HEPES pH 7, 140 mM KCl, 5 mM NaCl, 1 mM K2HPO4, 2 mM MgSO4, 100 uM EGTA, ZnSO4, 0.1% Tween20; room temperature, 1 h; high values mean tight binding
Holding throughout (details): protein: ivt; tags: eGFP (N-terminal); dsDNA, one strand shown

For test [1], the target named is ZNF721 full-length (Homo sapiens, UniProt Q8TF20-2 1-923). The method, boiled down: (§1)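 The binding signal is a relative k-mer count in selected reads, and higher values mean tighter binding. To obtain these reads, bead-bound tagged transcription factor (full-length or DNA-binding-domain fragment, produced in HEK293 lysate or cell-free extract) was mixed with a randomized 40-base DNA library for 1 h at room temperature in low-stringency HEPES/KCl buffer with Tween20. Bound DNA was recovered by washing and heat elution, PCR-amplified through successive cycles and sequenced on Illumina (~3 million 60 bp reads per sample).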
Chain of ZNF721 full-length (Q8TF20 other isoform, or with tags, fused parts or gaps): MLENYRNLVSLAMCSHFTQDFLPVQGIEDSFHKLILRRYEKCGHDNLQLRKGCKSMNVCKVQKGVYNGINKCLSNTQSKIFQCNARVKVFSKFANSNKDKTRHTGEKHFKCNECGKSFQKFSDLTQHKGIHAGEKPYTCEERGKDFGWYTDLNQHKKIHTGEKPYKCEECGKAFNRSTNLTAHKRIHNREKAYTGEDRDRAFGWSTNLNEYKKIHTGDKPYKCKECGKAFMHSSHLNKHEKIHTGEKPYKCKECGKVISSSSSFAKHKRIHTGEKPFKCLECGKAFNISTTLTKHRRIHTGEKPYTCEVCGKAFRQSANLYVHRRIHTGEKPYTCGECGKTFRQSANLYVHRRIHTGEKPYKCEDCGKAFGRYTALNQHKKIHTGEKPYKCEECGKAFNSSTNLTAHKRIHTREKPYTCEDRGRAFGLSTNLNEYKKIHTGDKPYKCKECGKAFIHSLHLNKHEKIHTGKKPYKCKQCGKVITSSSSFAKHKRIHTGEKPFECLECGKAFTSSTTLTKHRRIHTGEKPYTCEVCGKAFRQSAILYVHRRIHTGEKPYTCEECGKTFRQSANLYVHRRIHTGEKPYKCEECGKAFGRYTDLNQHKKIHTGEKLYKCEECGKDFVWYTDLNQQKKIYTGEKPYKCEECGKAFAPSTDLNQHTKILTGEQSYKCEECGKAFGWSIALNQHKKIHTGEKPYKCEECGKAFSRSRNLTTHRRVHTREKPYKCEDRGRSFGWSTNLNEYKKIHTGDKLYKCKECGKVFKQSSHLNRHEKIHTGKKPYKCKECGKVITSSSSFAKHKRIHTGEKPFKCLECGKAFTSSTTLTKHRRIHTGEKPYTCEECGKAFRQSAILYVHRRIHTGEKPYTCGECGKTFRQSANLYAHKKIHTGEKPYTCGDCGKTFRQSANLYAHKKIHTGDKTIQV

In test [2] the target is ZNF721 DBD1 (Homo sapiens, UniProt Q8TF20-2 29-461). The method, boiled down: as §1
Chain of ZNF721 DBD1 (Q8TF20 17-449): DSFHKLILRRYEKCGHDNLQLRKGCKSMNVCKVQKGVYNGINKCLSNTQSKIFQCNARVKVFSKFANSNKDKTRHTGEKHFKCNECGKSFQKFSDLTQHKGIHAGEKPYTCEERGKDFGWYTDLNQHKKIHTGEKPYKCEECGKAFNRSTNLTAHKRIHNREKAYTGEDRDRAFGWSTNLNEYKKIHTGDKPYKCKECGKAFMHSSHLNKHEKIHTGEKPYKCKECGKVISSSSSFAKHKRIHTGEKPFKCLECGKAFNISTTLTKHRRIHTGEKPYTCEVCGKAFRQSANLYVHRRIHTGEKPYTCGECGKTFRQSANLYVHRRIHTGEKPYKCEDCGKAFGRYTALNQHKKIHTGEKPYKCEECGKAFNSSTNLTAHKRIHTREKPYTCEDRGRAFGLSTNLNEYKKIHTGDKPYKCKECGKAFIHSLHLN
In test [3] the target is ZNF721 DBD2 (Homo sapiens, UniProt Q8TF20-2 395-923). The method, boiled down: as §1
Chain of ZNF721 DBD2 (Q8TF20 383-911): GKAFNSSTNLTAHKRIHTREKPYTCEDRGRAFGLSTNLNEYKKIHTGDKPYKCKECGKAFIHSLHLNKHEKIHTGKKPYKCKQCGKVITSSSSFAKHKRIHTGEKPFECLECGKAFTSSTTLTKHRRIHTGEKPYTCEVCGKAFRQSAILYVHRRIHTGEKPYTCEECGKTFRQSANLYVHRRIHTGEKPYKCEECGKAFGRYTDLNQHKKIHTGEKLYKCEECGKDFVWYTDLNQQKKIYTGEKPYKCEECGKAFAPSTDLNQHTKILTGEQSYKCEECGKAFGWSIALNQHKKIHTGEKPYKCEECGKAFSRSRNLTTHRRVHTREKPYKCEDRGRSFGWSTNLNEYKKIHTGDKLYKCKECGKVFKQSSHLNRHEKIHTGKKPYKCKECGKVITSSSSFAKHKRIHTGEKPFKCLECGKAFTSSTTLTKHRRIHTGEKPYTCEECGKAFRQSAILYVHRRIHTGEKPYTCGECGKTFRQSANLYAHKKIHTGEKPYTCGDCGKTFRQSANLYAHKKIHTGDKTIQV

Take CCCCCCTACC: the results for the binding signal in test [1], in test [2] and in test [3] were 0.127 relative 10-mer count, 0.00569 relative 10-mer count and 0.0036 relative 10-mer count, respectively.

With CCCCCTGCCC, the figures for the binding signal in test [1], in test [2] and in test [3] were 0.154 relative 10-mer count, 0.00628 relative 10-mer count and 0.00192 relative 10-mer count, respectively.

Turning to AAAGCAGCCC, the binding signal in test [1] is 0.134 relative 10-mer count; in test [2], 0.00225 relative 10-mer count; in test [3], 0.133 relative 10-mer count.

Turning to AGCGTATCCT, the results for the binding signal in test [1], in test [2] and in test [3] were 0.146 relative 10-mer count, 0.0287 relative 10-mer count and 0.192 relative 10-mer count, respectively.

In the case of CACCGCCACC, the binding signal in test [1] was found to be 0.117 relative 10-mer count; in test [2], 0.00339 relative 10-mer count; in test [3] it was 0.00384 relative 10-mer count.

In the case of CCCCCATCCC, the binding signal in test [1] turned out to be 0.173 relative 10-mer count; in test [2], 0.00638 relative 10-mer count; in test [3] it was 0.00384 relative 10-mer count.

Take AAAACAGTAT: the binding signal in test [1] worked out at 0.105 relative 10-mer count; in test [2], 0.00124 relative 10-mer count; in test [3], 0.155 relative 10-mer count.

As for AAAAAGCTGC, the binding signal worked out at 0.229 relative 10-mer count in test [1], 0.0954 relative 10-mer count in test [2] and 0.00372 relative 10-mer count in test [3].

For the sequence CACCGCCCAC, the binding signal in test [1] was 0.123 relative 10-mer count; in test [2], 0.00482 relative 10-mer count; in test [3], 0.00372 relative 10-mer count.

For the sequence TGTGTATGAA, the results for the binding signal in test [1], in test [2] and in test [3] were 0.169 relative 10-mer count, 0.203 relative 10-mer count and 0.00228 relative 10-mer count, respectively.

With CCCACCCACC, the values for the binding signal in test [1], in test [2] and in test [3] were 0.425 relative 10-mer count, 0.0187 relative 10-mer count and 0.00899 relative 10-mer count, respectively.

For AGCATACCCT, the results for the binding signal in test [1], in test [2] and in test [3] were 0.346 relative 10-mer count, 0.0443 relative 10-mer count and 0.416 relative 10-mer count, respectively.

For CACCCTCCCC, the binding signal was determined as 0.212 relative 10-mer count in test [1], 0.00945 relative 10-mer count in test [2] and 0.00312 relative 10-mer count in test [3].

With CCCAACCCCA, the figures for the binding signal in test [1], in test [2] and in test [3] were 0.132 relative 10-mer count, 0.00459 relative 10-mer count and 0.00372 relative 10-mer count, respectively.

For the sequence GAAAAAAAAA, the binding signal in test [1] was found to be 0.142 relative 10-mer count; in test [2], 0.0136 relative 10-mer count; in test [3], 0.0513 relative 10-mer count.

For the sequence ACCCCCCGCC, the binding signal in test [1] was 0.137 relative 10-mer count; in test [2] it was 0.00555 relative 10-mer count; in test [3], 0.00384 relative 10-mer count.

Consider CCTCCCTCCC, for which the binding signal amounted to 0.179 relative 10-mer count in test [1], 0.00931 relative 10-mer count in test [2] and 0.00479 relative 10-mer count in test [3].

CCCCGCACCC: the binding signal was found to be 0.179 relative 10-mer count in test [1], 0.00812 relative 10-mer count in test [2] and 0.00252 relative 10-mer count in test [3].

Consider GCCCCAACCC, for which the binding signal in test [1] was determined as 0.105 relative 10-mer count; in test [2], 0.00376 relative 10-mer count; in test [3], 0.00168 relative 10-mer count.

As to CCGTCCCACC, the binding signal turned out to be 0.123 relative 10-mer count in test [1], 0.00546 relative 10-mer count in test [2] and 0.00312 relative 10-mer count in test [3].

Turning to CGCACCCCCC, the results for the binding signal in test [1], in test [2] and in test [3] were 0.118 relative 10-mer count, 0.00463 relative 10-mer count and 0.00276 relative 10-mer count, respectively.

For GGGGGTGGGA, the binding signal in test [1] is 0.205 relative 10-mer count; in test [2] it was 0.0115 relative 10-mer count; in test [3] it was 0.00312 relative 10-mer count.

Turning to AGGGAGGGGG, the binding signal was 0.15 relative 10-mer count in test [1], 0.00628 relative 10-mer count in test [2] and 0.00384 relative 10-mer count in test [3].

Consider CCTCGCCCCC, for which the binding signal came out at 0.123 relative 10-mer count in test [1], 0.00592 relative 10-mer count in test [2] and 0.00144 relative 10-mer count in test [3].

On to CCACCCCATC, for which the binding signal in test [1] is 0.11 relative 10-mer count; in test [2], 0.00509 relative 10-mer count; in test [3], 0.00791 relative 10-mer count.

As to AGGGGGGTGG, the binding signal in test [1] came out at 0.157 relative 10-mer count; in test [2], 0.00835 relative 10-mer count; in test [3], 0.00407 relative 10-mer count.

On to GCCACCCCCA, for which the figures for the binding signal in test [1], in test [2] and in test [3] were 0.107 relative 10-mer count, 0.00326 relative 10-mer count and 0.00216 relative 10-mer count, respectively.

For the sequence CCACCCAACC, the binding signal in test [1] turned out to be 0.151 relative 10-mer count; in test [2], 0.00674 relative 10-mer count; in test [3], 0.00551 relative 10-mer count.

Regarding CGCCCCCGCC, the binding signal in test [1] worked out at 0.132 relative 10-mer count; in test [2], 0.00523 relative 10-mer count; in test [3], 0.00216 relative 10-mer count.

With CCCCCCCCCG, the results for the binding signal in test [1], in test [2] and in test [3] were 0.112 relative 10-mer count, 0.00303 relative 10-mer count and 0.00156 relative 10-mer count, respectively.

AGAAAGAAGC: the binding signal in test [1] was found to be 0.136 relative 10-mer count; in test [2], 0.0675 relative 10-mer count; in test [3], 0.00216 relative 10-mer count.

In the case of CCCCGCGCCC, the binding signal in test [1] stood at 0.138 relative 10-mer count; in test [2], 0.00482 relative 10-mer count; in test [3] it was 0.00228 relative 10-mer count.

In the case of CCCCCCTCAC, the binding signal in test [1] is 0.103 relative 10-mer count; in test [2] it was 0.00482 relative 10-mer count; in test [3] it was 0.00443 relative 10-mer count.

As for TAAAAAAAAA, the binding signal in test [1] was 0.115 relative 10-mer count; in test [2] it was 0.0133 relative 10-mer count; in test [3] it was 0.0464 relative 10-mer count.

For the sequence CACCCCACCC, the binding signal in test [1] was found to be 0.31 relative 10-mer count; in test [2], 0.012 relative 10-mer count; in test [3], 0.0036 relative 10-mer count.

In the case of CCTCCCCCGC, the binding signal in test [1] was determined as 0.131 relative 10-mer count; in test [2], 0.00647 relative 10-mer count; in test [3], 0.00348 relative 10-mer count.

On to CCCCCCCACC, for which the binding signal in test [1] came out at 0.358 relative 10-mer count; in test [2], 0.0144 relative 10-mer count; in test [3], 0.00791 relative 10-mer count.

As for CCGTCCCCCC, the figures for the binding signal in test [1], in test [2] and in test [3] were 0.15 relative 10-mer count, 0.00693 relative 10-mer count and 0.00192 relative 10-mer count, respectively.

In the case of GTATGAAGCA, the binding signal in test [1] was found to be 0.171 relative 10-mer count; in test [2] it was 0.261 relative 10-mer count; in test [3] it was 0.00132 relative 10-mer count.

ACGCTTCATA: the binding signal in test [1] was found to be 0.122 relative 10-mer count; in test [2], 0.2 relative 10-mer count; in test [3], 0.00108 relative 10-mer count.

In the case of CCCGTCCCCC, the binding signal in test [1] was determined as 0.187 relative 10-mer count; in test [2], 0.00771 relative 10-mer count; in test [3], 0.0018 relative 10-mer count.

With CCCCCACCAA, the results for the binding signal in test [1], in test [2] and in test [3] were 0.115 relative 10-mer count, 0.00431 relative 10-mer count and 0.00443 relative 10-mer count, respectively.

On to AAAAAAAAAC, for which the binding signal in test [1] amounted to 0.134 relative 10-mer count; in test [2], 0.00229 relative 10-mer count; in test [3], 0.0808 relative 10-mer count.

In the case of CACCCCCCCA, the binding signal worked out at 0.16 relative 10-mer count in test [1], 0.00716 relative 10-mer count in test [2] and 0.00443 relative 10-mer count in test [3].

For CACCCCCACA, the binding signal in test [1] came out at 0.116 relative 10-mer count; in test [2], 0.00482 relative 10-mer count; in test [3] it was 0.00779 relative 10-mer count.

As to CCACCCCCGA, the binding signal in test [1] came out at 0.104 relative 10-mer count; in test [2], 0.00298 relative 10-mer count; in test [3], 0.00264 relative 10-mer count.

As for CCATCCCCAC, the values for the binding signal in test [1], in test [2] and in test [3] were 0.116 relative 10-mer count, 0.00537 relative 10-mer count and 0.00372 relative 10-mer count, respectively.

Take CCACGCCCCA: the figures for the binding signal in test [1], in test [2] and in test [3] were 0.109 relative 10-mer count, 0.00422 relative 10-mer count and 0.0024 relative 10-mer count, respectively.

As for CGCCCTCCCC, the binding signal was 0.172 relative 10-mer count in test [1], 0.0066 relative 10-mer count in test [2] and 0.00252 relative 10-mer count in test [3].

As for AAAAAAAGCA, the binding signal worked out at 0.612 relative 10-mer count in test [1], 0.037 relative 10-mer count in test [2] and 0.246 relative 10-mer count in test [3].

As for CACCACACCC, the binding signal in test [1] came to 0.12 relative 10-mer count; in test [2] it was 0.00486 relative 10-mer count; in test [3] it was 0.00336 relative 10-mer count.

As for CGCCACCCAC, the binding signal in test [1] was 0.123 relative 10-mer count; in test [2] it was 0.0056 relative 10-mer count; in test [3], 0.00372 relative 10-mer count.

Take CCAAAAAAAG: the values for the binding signal in test [1], in test [2] and in test [3] were 0.124 relative 10-mer count, 0.00812 relative 10-mer count and 0.0564 relative 10-mer count, respectively.

ACCCACCACC: the binding signal came to 0.214 relative 10-mer count in test [1], 0.0104 relative 10-mer count in test [2] and 0.00791 relative 10-mer count in test [3].

As for CCCCTCCTCC, the binding signal in test [1] is 0.154 relative 10-mer count; in test [2], 0.00794 relative 10-mer count; in test [3] it was 0.00515 relative 10-mer count.

On to CCCCCCCATC, for which the values for the binding signal in test [1], in test [2] and in test [3] were 0.115 relative 10-mer count, 0.00358 relative 10-mer count and 0.00324 relative 10-mer count, respectively.

In the case of CCCCCCAGCC, the results for the binding signal in test [1], in test [2] and in test [3] were 0.118 relative 10-mer count, 0.00505 relative 10-mer count and 0.00228 relative 10-mer count, respectively.

Turning to AAAAAAAAGG, the binding signal is 0.175 relative 10-mer count in test [1], 0.00477 relative 10-mer count in test [2] and 0.12 relative 10-mer count in test [3].

Consider ACGCCCCACC, for which the binding signal in test [1] was 0.11 relative 10-mer count; in test [2], 0.00271 relative 10-mer count; in test [3], 0.00431 relative 10-mer count.

Consider GAAAAAAACA, for which the binding signal in test [1] was 0.2 relative 10-mer count; in test [2], 0.00289 relative 10-mer count; in test [3], 0.165 relative 10-mer count.
